Unmarked numbers belong to inactive results.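 How the source made its calls: active means inhibition of plasma PAF acetylhydrolase at a set limit or more at 0.1 µM, with tenfold selectivity over all off-targets; inactive means inhibition below the limit or weaker selectivity.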
Assay: competitive ABPP of pPAFAH versus proteome off-targets – biochemical, gel-based, FP-Rh fluorescence, mouse, HTS hit compounds, selectivity assay for pPAFAH inhibitor project, late-stage follow-up (AID 588773)
Conditions: MW 30 kDa protein, at 10 µM, stronger effect = higher value

| SMILES | inhibition [%] |
| --- | --- |
| CN(C)C(=O)Oc1noc2cc(Cl)ccc12 | 14 |
| O=C(Oc1ccc([N+](=O)[O-])cc1)N1CCC(N2CCCCC2)CC1 | 27 |

Reference: PubChem BioAssay AID588773 (The Scripps Research Institute Molecular Screening Center, 2011)
